Compound activity as filed in PubChem.
Shown is part of a subset that was picked to be rich in hits.
mHTT-CaM PPI inh = mHTT-calmodulin interaction abrogation. P42858. AlphaScreen His-mHTT/GST-CaM binding, luminescence. inhibition, % at 15 µM. hit rate 3.6% among 190,000;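 note: 0% = both proteins with DMSO and 100% = one protein alone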
Pf apPOL block = Pf-apPOL DNA polymerase inhibition | Recombinant Pf-apPOL, molecular beacon fluorescence, 1.5 h | hit rate 0.25% among 210,000 | inhibition, % at 10 µM
The depositor's hits bear a star; . = no result shown. Cut-off read from the data, not from the text of the source: active = inhibition above about 50%; inactive = the rest.

SMILES | mHTT-CaM PPI inh | Pf apPOL block
CC1=C(C(=O)Nc2ccccn2)C(c2ccccc2Cl)C2=C(CC(C)(C)CC2=O)N1 (stereo unspecified) | 6 | 1
OC[C@@H]1[C@@H](c2ccccc2)C(c2ccc(F)cc2)=NN1c1ccccc1 | 67* | -6
N#C/C(=C\c1ccco1)c1nc2ccccc2[nH]1 | 3 | -8
Cc1nn(S(=O)(=O)c2ccccc2[N+](=O)[O-])c(C)c1Sc1ccccc1 | 0 | -9
O=C(Cc1ccc(NC(=O)c2ccno2)cc1)NC1CC1 | -16 | -4
CNC(=O)Nc1ccc(C2(C(=O)N3CCN(c4ccccc4)CC3)CCC2)cc1 | 11 | 1
O=[N+]([O-])c1cccc(-c2nc(C=Nc3ccccc3)c3ccccn23)c1 | 7 | -1
COCCN=C1Nc2ccccc2NC12CCCN(C(=O)c1ccc(C#N)cc1)C2 (stereo unspecified) | 7 | -3
COc1cccc(-c2nc(C3CCN(C(=O)c4ccc(Cl)c(Cl)c4)CC3)no2)c1 | 97* | 2
CCC(=O)Nc1c(-c2ccc(F)c(F)c2)n[nH]c1CC | 7 | -2
COc1ccc(NC(=O)N2CCc3cn(CC(C)C)c4cccc(c34)C2)cc1OC | 29 | -1
Cc1ccccc1-c1noc(Cn2ccnc2C)n1 | -2 | -6
N#CC1=C(N)Oc2n[nH]c(C34CC5CC(CC(C5)C3)C4)c2C1c1cccs1 (stereo unspecified) | 55* | -3
Cc1ccnc(NC(=O)Cn2cccc2-c2nc(-c3ccccc3)cs2)c1 | 54* | -1
Cc1oc(C2CCN(S(=O)(=O)c3ccc4c(c3)CCC4)CC2)nc1C(=O)N1CCCC1 | 15 | -9
Cc1cc(CN2CCC(CNC(=O)C(=O)NCc3ccc4c(c3)OCO4)CC2)c(C)o1 | -8 | -10
O=C(Cc1cccs1)N1CCCC1(CO)CC1CC1 (stereo unspecified) | -5 | -5
O=C(Nc1ccc(Br)cc1)c1ccc(F)c(S(=O)(=O)NC2CCCC2)c1 | 35 | -4
O=C(C1CCCC1)N1CCCC1c1nc(-c2cccc(Cl)c2)no1 (stereo unspecified) | -10 | -2
COc1ccc(-c2csc(Nc3ccc(Cl)cc3)n2)cc1F | 95* | 5
Cc1ccc(-c2[nH]c3ccccc3c2SCCNC(=O)c2ccncc2)cc1 | 33 | -2
COc1cc2c(cc1OC)C(COc1cccc(C(F)(F)F)c1)N(C(=O)c1ccco1)CC2 (stereo unspecified) | 100* | -4
CCOC(=O)c1sc(NC(=O)c2snnc2CC)c(C(=O)OCC)c1C | -7 | 1
COc1ccc(Br)cc1/C=C1\C(=O)Nc2ccc(Br)cc21 | 5 | -37
O=C(Nc1cccc(-c2nc3ccccc3o2)c1)c1cccnc1Cl | 0 | 74*
SMILES | mHTT-CaM PPI inh | Pf apPOL block
OC(CN1CCN(C/C=C/c2ccccc2)CC1)Cn1c2ccccc2c2ccccc21 (stereo unspecified) | 100* | 2
Cc1ccc(-c2ccc(CN3C(C)C(=O)N(Cc4cn(Cc5ccco5)nn4)CCS3(=O)=O)cc2)cc1 (stereo unspecified) | 19 | -7
COc1ccccc1C1=NN(C(=O)CN2CCOCC2)C(c2ccc(C)cc2)C1 (stereo unspecified) | 38 | -2
CCc1cc(=O)[nH]c(-n2nc(C)cc2NC(=O)COc2ccccc2F)n1 | -3 | -57
CSc1ccc(C2Nc3ccccc3NC3=C2C(=O)CC(c2cccs2)C3)cc1 (stereo unspecified) | 54* | -11
COc1ccc(CN2CCN(C(=O)c3ccc([N+](=O)[O-])cc3)CC2)cc1 | -2 | -7
O=C(Cc1ccc([N+](=O)[O-])cc1)Nc1ccc(Nc2ccccc2)cc1 | 31 | -6
NC(=O)c1cccc(N=Cc2cccc(Cl)c2Cl)c1 | 11 | 3
COc1ccc(-c2nnc(NC(=O)c3ccc(S(=O)(=O)N(C)C)cc3)o2)cc1 | 30 | -1
COc1ccc(C=C2Oc3cc(OCC(=O)O)ccc3C2=O)cc1 | 4 | 61*
O=C(Nc1nnc2n1CCS2)c1cccc([N+](=O)[O-])c1 | 5 | 21
CCc1ccc(-c2cc(C(=O)N3CCOCC3)c3ccccc3n2)cc1 | 12 | -2
COc1ccccc1CN1COc2ccc3c(c2C1)OC(=Cc1ccncc1)C3=O | 100* | -21
O=C(c1cc2ccccc2o1)N1CCN(c2ccc(Cl)cc2[N+](=O)[O-])CC1 | 57* | 4
CCc1csc2nc(C)c(NC(=O)CC(C)(C)C)c(=O)n12 | 2 | -1
Oc1ccc(/C=C/c2nc(-c3ccccc3O)n(-c3ccccc3)n2)c(O)c1 | 96* | -77
CCSc1nnc2c(n1)OC(c1cc3c(cc1[N+](=O)[O-])OCO3)Nc1ccccc1-2 (stereo unspecified) | 53* | 2
Cc1nnc(C)c2c(C)n(-c3ccc4ncccc4c3)c(C)c12 | 25 | -10
COc1ccc(NC(NC(=O)c2cc([N+](=O)[O-])cc([N+](=O)[O-])c2)C(Cl)(Cl)Cl)cc1 (stereo unspecified) | 69* | -6
Cc1cc(N2CCOCC2)cc2c3ccccc3n(C)c12 | -15 | 10
CCCNc1cc(N2CCC(CCC(=O)Nc3ccccc3)CC2)ncn1 | 7 | -4
